Test results as given in PubChem BioAssay (NCATS).
Results filed as inconclusive are left out. Calls of active or inactive are those of the source. Unless noted, calls come from the whole dose curve; as a rule, active = well fitted curve in the direction sought with a large enough effect; inconclusive = small, poorly fitted or top-dose-only effect, or another doubt; inactive = no such curve, though single readings can be large; an effect the other way counts as inactive or inconclusive.

Experiments:
[1] = Cellular Toxicity (caspase-3) Hek293 (AID 664); conditions: HEK293 caspase-3 activation, DMSO = 0%, 100 µM tamoxifen = 100%; series mostly up to 92.2 µM;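 note: cells exposed to compound for 16 h at 37 °C before readout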
Procedure, shortened: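 Activation of caspase-3/7 is measured as increased luminescence from cleaved peptide-aminoluciferin substrate in HEK293 cells treated 16 hours at 37 °C. AC50 values come from Hill-equation fits of concentration-response data.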

[2] = Cellular Toxicity (caspase-3) N2a (AID 665); conditions: N2a cells, luminescence, normalized: DMSO 0%, 10 µM staurosporine 100%; series mostly up to 92.2 µM;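 note: compound exposure lasted 16 h at 37 °C before readout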
Procedure, shortened: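 Plated mouse neuroblastoma N2a cells received titrated compounds for 16 h in complete medium. Caspase activity was then detected with a peptide-aminoluciferin luminescent reagent.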

[3] = Cellular Toxicity (caspase-3) NIH 3T3 (AID 666); conditions: NIH 3T3 caspase-3 activation, apoptosis/toxicity, 0% DMSO, 100% is 100 µM tamoxifen; series mostly up to 92.2 µM;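 note: caspase signal read after 16 h compound exposure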
Procedure, shortened: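 Concentration-response qHTS in NIH 3T3 mouse fibroblasts scores caspase-3/7 activation as rising luminescence after 16 hr compound exposure. Signals are scaled between DMSO-only and 100 uM tamoxifen.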

[4] = Cellular Toxicity (caspase-3) Renal Proximal Tubule (AID 667); conditions: renal proximal tubule cells, primary cells freshly taken from rat, solvent-only wells 0%, staurosporine 100%; series mostly up to 91.7 µM;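 note: cells exposed to compound for 16 hours at 37 °C before detection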
Procedure, shortened: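 In qHTS format, rat primary proximal tubule cells seeded at 1000 per well are exposed to compounds for 16 hours at 37 °C. An increase in Caspase-Glo 3/7 luminescence indicates caspase activation.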

[5] = Cell Viability - LYMP2-001 (AID 921); conditions: LYMP2-001 lymphoblastoid cell viability; series mostly up to 92.2 µM;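 note: cells exposed to compound for 24 h at 37 °C; nearly all actives have a fitted effect of over 70% in size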
Procedure, shortened: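 qHTS, 1536-well; lymphoblastoid cells, 24 hr compound, 37 C; ATP by CellTiter-Glo, 30 min RT; luminescence; Hill-fit AC50.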

[6] = MultiTox-Fluor Cytotoxicity Assay - LYMP1-001 - Dead Cells (AID 946); conditions: LYMP1-001 lymphoblastoid cells, dead-cell protease fluorescence; series mostly up to 92.2 µM
Procedure, shortened: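 AC50 from Hill fit of concentration-response; data normalized to DMSO (basal) and 15 uM tetraoctylammonium bromide (100%). LYMP1-001 lymphoblastoid cells, 2500/well, 16 hr compound at 37 C; dead-cell protease fluorescence, Ex/Em 485/520.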

[7] = MultiTox-Fluor Cytotoxicity Assay - LYMP1-001 - Live Cells (AID 947); conditions: LYMP1-001 lymphoblastoid cells, live-cell protease fluorescence viability; series mostly up to 92.2 µM
[8] = Cell Viability - LYMP1-002 - Assay at 16 hr (AID 948); conditions: LYMP1-002 lymphoblastoid cell viability; series mostly up to 92.2 µM
Procedure, shortened: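 Acute cytotoxicity is scored as a concentration-dependent fall in intracellular ATP in a human lymphoblastoid line (LYMP1-002) after 16 hr compound exposure at 37 C, measured by luciferase luminescence.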

[9] = MultiTox-Fluor Cytotoxicity Assay - LYMP1-002 - Live Cells (AID 955); conditions: LYMP1-002 lymphoblastoid live-cell protease fluorescence viability; series mostly up to 46.1 µM
Procedure, shortened: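 Cytotoxicity in the human lymphoblastoid line LYMP1-002 is measured as loss of live-cell protease activity after 16 h treatment in complete culture medium. AC50 is derived from Hill-equation fits of qHTS concentration-response data.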

[10] = target: Cytochrome P450 3A4 (Homo sapiens) (UniProt P08684); assay: qHTS Assay for Inhibitors and Substrates of Cytochrome P450 3A4 (AID 884); conditions: recombinant CYP3A4, Luciferin-PPXE luminescence; series mostly up to 57.1 µM; note: nearly all actives have a fitted effect of over 50% in size
Chain of Cytochrome P450 3A4 (Homo sapiens) (P08684 whole entry, looked up): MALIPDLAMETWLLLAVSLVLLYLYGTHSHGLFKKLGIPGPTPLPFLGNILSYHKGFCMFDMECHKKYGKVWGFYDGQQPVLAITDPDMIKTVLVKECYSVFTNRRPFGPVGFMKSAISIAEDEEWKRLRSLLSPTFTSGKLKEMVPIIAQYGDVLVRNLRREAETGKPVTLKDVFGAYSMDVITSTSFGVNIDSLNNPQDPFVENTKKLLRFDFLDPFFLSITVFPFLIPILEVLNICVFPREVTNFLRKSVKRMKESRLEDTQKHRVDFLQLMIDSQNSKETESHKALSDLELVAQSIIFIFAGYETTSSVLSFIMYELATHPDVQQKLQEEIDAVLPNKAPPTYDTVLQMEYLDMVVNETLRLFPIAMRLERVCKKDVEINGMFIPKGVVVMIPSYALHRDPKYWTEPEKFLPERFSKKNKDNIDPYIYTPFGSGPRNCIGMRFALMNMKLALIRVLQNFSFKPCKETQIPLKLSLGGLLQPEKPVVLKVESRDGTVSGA
Procedure, shortened: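 20 nM human CYP3A4 with 25 uM Luciferin-PPXE (at KM) in 200 mM KPO4, preincubated 10 min with compound; NADPH regeneration started a 60 min RT reaction. Luciferin detected by luminescence, normalized to 57 uM ketoconazole as full inhibition.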

[11] = target: Guanine nucleotide-binding protein G(i) subunit alpha-1 (Homo sapiens) (UniProt P63096); assay: qHTS Assay for Inhibitors of RGS12 GoLoco Motif Activity (Green Fluorophore) (AID 879); conditions: Galphai1/FITC-RGS12 GoLoco peptide, fluorescence polarization; series mostly up to 57.1 µM;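 note: negative values mean loss of peptide binding seen as reduced polarization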
Chain of Guanine nucleotide-binding protein G(i) subunit alpha-1 (Homo sapiens) (P63096 whole entry, looked up): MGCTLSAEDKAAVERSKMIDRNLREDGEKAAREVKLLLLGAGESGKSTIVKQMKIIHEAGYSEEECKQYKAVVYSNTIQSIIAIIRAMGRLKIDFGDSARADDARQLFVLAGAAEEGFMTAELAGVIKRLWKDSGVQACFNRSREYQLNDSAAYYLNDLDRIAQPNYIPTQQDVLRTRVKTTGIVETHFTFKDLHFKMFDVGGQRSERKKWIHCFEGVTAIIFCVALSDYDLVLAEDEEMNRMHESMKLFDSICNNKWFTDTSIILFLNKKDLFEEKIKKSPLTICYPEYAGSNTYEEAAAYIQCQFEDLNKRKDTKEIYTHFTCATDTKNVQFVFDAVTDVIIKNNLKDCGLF
Procedure, shortened: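 Fluorescence polarization assay: 50 nM Gαi1 with 10 nM FITC-labeled RGS12 GoLoco peptide in 10 mM Tris pH 7.5, 150 mM NaCl, 0.1 mM GDP, 0.05% NP40, 10 min at room temperature with compound.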

[12] = target: Cytochrome P450 2C19 (Homo sapiens) (UniProt P33261); assay: qHTS Assay for Inhibitors and Substrates of Cytochrome P450 2C19 (AID 899); conditions: recombinant CYP2C19, luciferin-H EGE luminescence; series mostly up to 57.1 µM; note: nearly all actives have a fitted effect of over 60% in size
Chain of Cytochrome P450 2C19 (Homo sapiens) (P33261 whole entry, looked up): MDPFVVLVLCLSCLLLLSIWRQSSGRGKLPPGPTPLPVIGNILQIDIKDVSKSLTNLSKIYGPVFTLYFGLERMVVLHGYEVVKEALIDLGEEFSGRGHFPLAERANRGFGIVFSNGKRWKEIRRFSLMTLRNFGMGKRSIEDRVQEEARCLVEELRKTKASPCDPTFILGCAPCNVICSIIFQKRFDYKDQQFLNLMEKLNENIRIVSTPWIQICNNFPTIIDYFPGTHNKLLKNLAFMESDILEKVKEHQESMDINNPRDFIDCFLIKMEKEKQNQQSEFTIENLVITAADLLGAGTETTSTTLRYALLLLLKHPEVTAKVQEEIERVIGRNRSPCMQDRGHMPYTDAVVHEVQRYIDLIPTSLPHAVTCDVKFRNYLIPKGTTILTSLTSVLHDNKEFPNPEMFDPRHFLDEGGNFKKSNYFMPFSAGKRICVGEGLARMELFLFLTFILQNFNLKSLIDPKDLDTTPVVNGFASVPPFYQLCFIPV
Procedure, shortened: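 Human CYP2C19 (5nM) with Luciferin-H EGE at 10uM (its KM) in 50mM KPO4 was preincubated with compound for 10 min at 37C. NADPH regeneration started a 60 min 37C reaction. Luciferin was read by luminescence, normalized to 57uM ketoconazole.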

[13] = qHTS Assay for Identification of Small Molecule Agonists for Thrombopoietin (TPO) Signaling Pathway (AID 917); conditions: TPO signaling pathway reporter cells, agonist qHTS, stimulated with TPO at its EC50; series mostly up to 38.5 µM
Procedure, shortened: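 We measured Glycoprotein IIb promoter–luciferase output in IL-3-starved Ba/F3 murine cells expressing the human TPO receptor after 24 hrs at 37 C with compounds and 26 pM TPO.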

[14] = target: Muscarinic acetylcholine receptor M1 (Rattus norvegicus) (UniProt P08482); assay: qHTS Assay for Antagonists of Acetylcholine Muscarinic M1 Receptor: Kinetic Measurement of Intracellular Calcium Response (AID 943); conditions: M1-expressing cells, kinetic intracellular calcium fluorescence; series mostly up to 35.3 µM;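 note: Fluo-4 calcium signal as peak divided by basal fluorescence over 4 min; nearly all actives have a fitted effect of over 75% in size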
Chain of Muscarinic acetylcholine receptor M1 (Rattus norvegicus) (P08482 whole entry, looked up): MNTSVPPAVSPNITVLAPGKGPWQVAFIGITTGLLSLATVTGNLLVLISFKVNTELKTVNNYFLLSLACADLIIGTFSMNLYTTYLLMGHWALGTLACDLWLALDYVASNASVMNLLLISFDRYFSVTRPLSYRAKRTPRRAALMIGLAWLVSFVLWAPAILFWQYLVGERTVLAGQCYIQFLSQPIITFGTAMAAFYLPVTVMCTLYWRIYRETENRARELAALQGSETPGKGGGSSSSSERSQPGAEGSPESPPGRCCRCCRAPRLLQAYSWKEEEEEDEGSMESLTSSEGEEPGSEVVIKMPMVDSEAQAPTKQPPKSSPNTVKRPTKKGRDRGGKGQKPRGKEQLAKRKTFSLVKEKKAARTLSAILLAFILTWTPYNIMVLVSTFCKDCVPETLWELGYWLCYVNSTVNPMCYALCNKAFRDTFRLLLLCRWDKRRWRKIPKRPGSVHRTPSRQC
Procedure, shortened: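 Intracellular calcium flux, recorded with Fluo-4 in a kinetic plate reader, served as signal; the response to carbachol at EC80 (100 nM final) was taken as maximal over minimal fluorescence after a 10 min compound pre-incubation in rat M1-CHO cells.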

[15] = target: Muscarinic acetylcholine receptor M1 (Rattus norvegicus) (UniProt P08482); assay: qHTS Assay for Antagonists of Acetylcholine Muscarinic M1 Receptor: Measurement of IP-One Response (AID 944); conditions: CHO-M1 cells, IP-One HTRF, antagonist mode; series mostly up to 46.1 µM; note: nearly all actives have a fitted effect of over 75% in size
Procedure, shortened: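 Steps: plate transfected CHO-M1 cells overnight; add test compound, 10 min; add carbachol (200 nM, EC80) in stimulation buffer with LiCl; incubate 30 min; add labelled IP1 tracer and anti-IP1 antibody in lysis buffer; read HTRF after 10 min.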

[16] = target: Pyruvate kinase (Leishmania mexicana) (UniProt Q27686); assay: qHTS Validation Assay for Inhibitors of Leishmania Mexicana Pyruvate Kinase (AID 945); conditions: purified L. mexicana pyruvate kinase, enzyme activity, E451W mutant enzyme; series mostly up to 57.5 µM
Chain of Pyruvate kinase (Leishmania mexicana) (Q27686 2-499 E452W): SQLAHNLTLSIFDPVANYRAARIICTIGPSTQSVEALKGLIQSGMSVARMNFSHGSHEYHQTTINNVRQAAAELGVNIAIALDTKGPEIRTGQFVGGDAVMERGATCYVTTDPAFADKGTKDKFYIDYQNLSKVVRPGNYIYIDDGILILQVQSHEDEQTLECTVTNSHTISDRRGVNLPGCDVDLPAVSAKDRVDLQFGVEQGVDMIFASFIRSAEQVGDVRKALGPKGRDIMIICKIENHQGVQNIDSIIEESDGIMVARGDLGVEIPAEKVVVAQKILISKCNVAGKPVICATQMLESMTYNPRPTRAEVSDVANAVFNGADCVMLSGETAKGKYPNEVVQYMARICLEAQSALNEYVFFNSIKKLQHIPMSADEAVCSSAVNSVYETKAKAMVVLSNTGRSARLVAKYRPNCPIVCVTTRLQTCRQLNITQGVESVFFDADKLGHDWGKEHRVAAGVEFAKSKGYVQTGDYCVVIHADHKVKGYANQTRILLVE
Procedure, shortened: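 Pyruvate kinase activity of E451W LmPYK (0.2 nM) was followed as ATP output after 1 h at room temperature with 0.5 mM PEP and 0.1 mM ADP, detected by PKLight luminescence.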

[17] = target: Pyruvate kinase PKM (Homo sapiens) (UniProt P14618); assay: qHTS Assay for Activators of Human Muscle Pyruvate Kinase (AID 954; active = well fitted curve in the direction sought with a large enough effect, not every such curve was filed as active); conditions: purified human muscle pyruvate kinase, luciferase-coupled luminescence, 1 h; series mostly up to 57.5 µM
Chain of Pyruvate kinase PKM (Homo sapiens) (P14618 whole entry, looked up): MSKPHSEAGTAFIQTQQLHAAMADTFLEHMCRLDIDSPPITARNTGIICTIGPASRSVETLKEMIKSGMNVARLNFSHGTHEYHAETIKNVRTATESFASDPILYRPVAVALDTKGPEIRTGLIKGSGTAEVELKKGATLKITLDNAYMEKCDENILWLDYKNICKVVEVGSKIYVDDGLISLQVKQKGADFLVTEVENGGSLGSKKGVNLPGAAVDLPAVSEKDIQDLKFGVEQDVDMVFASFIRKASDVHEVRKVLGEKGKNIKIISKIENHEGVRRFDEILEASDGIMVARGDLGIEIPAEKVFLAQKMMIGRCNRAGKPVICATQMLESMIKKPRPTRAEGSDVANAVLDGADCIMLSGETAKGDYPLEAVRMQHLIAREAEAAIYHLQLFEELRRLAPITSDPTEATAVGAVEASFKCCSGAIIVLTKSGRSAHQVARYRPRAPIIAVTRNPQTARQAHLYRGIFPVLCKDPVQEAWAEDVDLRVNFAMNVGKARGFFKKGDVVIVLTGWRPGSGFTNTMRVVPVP
Procedure, shortened: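 Luminescence from a luciferase ATP-detection/stop reagent reported PKM2 activity. Reactions contained 0.1 nM purified human enzyme, 0.5 mM PEP, 0.1 mM ADP and 7 mM MgCl2 at pH 7.2, run 1 h at RT.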

[18] = Confirmation and Secondary Assay for Modulators of Hemoglobin Beta Chain Splicing at IVS2 654 locus (AID 910); conditions: HeLa EGFP-654 splicing reporter, GFP fluorescence, 48 h; series mostly up to 46.1 µM;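 note: per-well total GFP intensity by laser scanning cytometry after 2-day treatment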
Procedure, shortened: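 HeLa cells stably carrying EGFP interrupted by mutant beta-globin IVS2-654 intron (CMV-driven) were treated with compound for 2 days at 37C; corrected splicing was scored as total peak GFP intensity per well (488 nm excitation, 500-520 nm emission).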

[19] = Confirmation and Secondary Assay for Modulators of Hemoglobin Beta Chain Splicing at IVS2 705 locus (AID 930); conditions: HeLa EGFP-705 splicing reporter, GFP fluorescence, 48 h; series mostly up to 46.1 µM;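 note: HeLa cells stably expressing the EGFP-705 splicing reporter; GFP fluorescence per well restored by corrected splicing of the IVS2-705 intron in EGFP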
Procedure, shortened: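 Assay measures total GFP intensity per well in HeLa EGFP-705 cells after 2 days with compound; mis-splicing normally truncates EGFP, so fluorescence indicates corrected splicing.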

Measured: outcome

C=C1C[C@]23C[C@@]1(O)CC[C@H]2[C@@]12C=C[C@H](O)[C@@](C)(C(=O)O1)[C@H]2[C@@H]3C(=O)O
inactive: [1] | [2] | [3] | [4] | [5] | [6] | [7] | [8] | [9]

COc1ccc(CCC(=O)c2c(O)cc(O[C@@H]3O[C@H](CO)[C@@H](O)[C@H](O)[C@H]3O[C@@H]3O[C@@H](C)[C@H](O)[C@@H](O)[C@H]3O)cc2O)cc1O
inactive: [1] | [2] | [3] | [4] | [10] | [5] | [6] | [7] | [8] | [9]

CC(C)C[C@H](NC(=O)[C@@H]1O[C@H]1C(=O)O)C(=O)NCCCCN=C(N)N
inactive: [11] | [12] | [13] | [14] | [15] | [16] | [17]

C[C@]1(C2CCCC2)Cc2cc(OCC(=O)O)c(Cl)c(Cl)c2C1=O
inactive: [11] | [13] | [14] | [15] | [16] | [17]

CCOC(=O)C(CCc1ccccc1)NC(C)C(=O)N1Cc2ccccc2CC1C(=O)O (configuration not stated)
inactive: [10] | [18] | [19]

O=C(/C=C/C=C/c1ccc2c(c1)OCO2)N1CCCCC1
inactive: [18] | [19]
